Laboratory results taken from PubChem BioAssay AID1479144 (National Center for Advancing Translational Sciences (NCATS), 2020).
Records with an inconclusive call do not appear. Activity calls are given as the source filed them. The call rests on the fitted dose curve.

Experiment: Confirmatory qHTS for Vero E6 cytotoxicity: counterscreen for inhibitors of SARS-S pseudo-typed particle cell entry
Conditions: cell viability; series mostly up to 57.1 µM; activity change, negative = cytotoxicity: at the top concentration

Question: Which “activity change, negative = cytotoxicity” value does the source give for `CN1CC[C@H](CN2c3ccccc3Sc3ccccc32)C1` here?
Answer: -9.59% (inactive)

Question: For `OCCN1CCN(CC/C=C2/c3ccccc3Sc3ccc(C(F)(F)F)cc32)CC1`, which “activity change, negative = cytotoxicity” value is on record?
Answer: -23.7% (inactive)

Question: Which “activity change, negative = cytotoxicity” value does the source give for `CCN(CC)Cc1cc(Nc2ccnc3cc(Cl)ccc23)ccc1O` here?
Answer: -2.14% (inactive)

Question: Which Potency does the source give for `CC(=O)Oc1ccccc1C(=O)Nc1ncc([N+](=O)[O-])s1` here?
Answer: 9.61 µM (active)

Question: With `COc1cccc2c1C(=O)c1c(O)c3c(c(O)c1C2=O)C[C@@](O)(C(C)=O)C[C@@H]3O[C@H]1C[C@H](N)[C@H](O)[C@H](C)O1` as the molecule, how does the Potency read?
Answer: 13.6 µM (active)

Question: For `CN(C)CCC=C1c2ccccc2C(C)(C)c2ccccc21`, which “activity change, negative = cytotoxicity” value is on record?
Answer: 0% (inactive)

Question: Which “activity change, negative = cytotoxicity” value does the source give for `CN(C)CCOC(c1ccccc1)c1ccc(Br)cc1` (configuration not stated) here?
Answer: -3.96% (inactive)

Question: For `COc1ccc(Cc2nccc3cc(OC)c(OC)cc23)cc1OC`, which “activity change, negative = cytotoxicity” value is on record?
Answer: -9.35% (inactive)

Question: For `CN1CCCCC1CCN1c2ccccc2Sc2ccc(S(C)=O)cc21` (configuration not stated), which “activity change, negative = cytotoxicity” value is on record?
Answer: -13.1% (inactive)

Question: With `CCCN1C[C@H](C)[C@@H](O)[C@](C)(O)[C@@H](CC)OC(=O)[C@H](C)[C@@H](O[C@H]2C[C@@](C)(OC)[C@@H](O)[C@H](C)O2)C(C)[C@@H](O[C@@H]2O[C@H](C)C[C@H](N(C)C)[C@H]2O)[C@](C)(O)C[C@H]1C` (some centres not stated) as the molecule, how does the “activity change, negative = cytotoxicity” value read?
Answer: -15.3% (inactive)

Question: With `CCCCCCOC(=O)NC(=N)c1ccc(NCc2nc3cc(C(=O)N(CCC(=O)OCC)c4ccccn4)ccc3n2C)cc1` as the molecule, how does the “activity change, negative = cytotoxicity” value read?
Answer: 0% (inactive)

Question: Which “activity change, negative = cytotoxicity” value does the source give for `O=C1CCc2ccc(OCCCCN3CCN(c4cccc(Cl)c4Cl)CC3)cc2N1` here?
Answer: -1.16% (inactive)

Question: Which “activity change, negative = cytotoxicity” value does the source give for `CCCCN=C(N)N=C(N)N` here?
Answer: 0% (inactive)

Question: With `CCCCCCCCCCCC[n+]1ccc2ccccc2c1` as the molecule, how does the Potency read?
Answer: 3.83 µM (active)

Question: With `COc1cc(N)c(Cl)cc1C(=O)NC1CCN(CCCOc2ccc(F)cc2)CC1OC` (configuration not stated) as the molecule, how does the “activity change, negative = cytotoxicity” value read?
Answer: 4.05% (inactive)

Question: With `Cc1c(N)nc(C(CC(N)=O)NCC(N)C(N)=O)nc1C(=O)NC(C(=O)NC(C)C(O)C(C)C(=O)NC(C(=O)NCCc1nc(-c2nc(C(=O)NCCCN[C@@H](C)c3ccccc3)cs2)cs1)C(C)O)C(O[C@@H]1O[C@@H](CO)[C@@H](O)[C@H](O)[C@@H]1O[C@H]1O[C@H](CO)[C@@H](O)[C@H](OC(N)=O)[C@@H]1O)c1cnc[nH]1` (some centres not stated) as the molecule, how does the “activity change, negative = cytotoxicity” value read?
Answer: 0% (inactive)

Question: Which Potency does the source give for `C=CC(=O)Nc1cc(Nc2nccc(-c3cn(C)c4ccccc34)n2)c(OC)cc1N(C)CCN(C)C` here?
Answer: 13.6 µM (active)

Question: For `COc1cc([C@@H]2c3cc4c(cc3C(O[C@@H]3O[C@@H]5CO[C@@H](c6cccs6)OC5[C@H](O)[C@H]3O)C3COC(=O)[C@@H]32)OCO4)cc(OC)c1O` (some centres not stated), which Potency is on record?
Answer: 24.1 µM (active)

Question: For `CCN1CCN(Cc2ccc(Nc3ncc(F)c(-c4cc(F)c5nc(C)n(C(C)C)c5c4)n3)nc2)CC1`, which “activity change, negative = cytotoxicity” value is on record?
Answer: 0% (inactive)

Question: Which Potency does the source give for `O=C(Nc1ccc([N+](=O)[O-])cc1Cl)c1cc(Cl)ccc1O` here?
Answer: 0.857 µM (active)

Question: For `N#CC(c1ccc(Cl)cc1)c1c(Cl)cc(-n2ncc(=O)[nH]c2=O)cc1Cl` (configuration not stated), which Potency is on record?
Answer: 24.1 µM (active)

Question: Which Potency does the source give for `COC(=O)C1=C(C)NC(C)=C(C(=O)OCC(C)C)C1c1ccccc1[N+](=O)[O-]` (configuration not stated) here?
Answer: 27.1 µM (active)

Question: Which Potency does the source give for `Oc1c(Cl)cc(Cl)c(Cl)c1Cc1c(O)c(Cl)cc(Cl)c1Cl` here?
Answer: 4.82 µM (active)

Question: With `CC(C)OC(=O)[C@H](C)N[P@](=O)(CO[C@H](C)Cn1cnc2c(N)ncnc21)Oc1ccccc1` as the molecule, how does the “activity change, negative = cytotoxicity” value read?
Answer: 0% (inactive)

Question: For `CCc1c2c(nc3ccc(OC(=O)N4CCC(N5CCCCC5)CC4)cc13)-c1cc3c(c(=O)n1C2)COC(=O)[C@]3(O)CC`, which “activity change, negative = cytotoxicity” value is on record?
Answer: 0% (inactive)

Question: Which “activity change, negative = cytotoxicity” value does the source give for `Cc1nn(C)c2c1C(c1ccccc1F)=NCC(=O)N2C` here?
Answer: 0% (inactive)

Question: With `Nc1ccn([C@@H]2O[C@H](CO)[C@@H](O)C2(F)F)c(=O)n1` as the molecule, how does the “activity change, negative = cytotoxicity” value read?
Answer: 0% (inactive)

Question: With `CC(=O)N1CCN(c2ccc(OC[C@H]3CO[C@](Cn4ccnc4)(c4ccc(Cl)cc4Cl)O3)cc2)CC1` as the molecule, how does the “activity change, negative = cytotoxicity” value read?
Answer: -20.5% (inactive)

Question: With `CC(C)(C)NCC(O)COc1ccccc1C1CCCC1` (configuration not stated) as the molecule, how does the “activity change, negative = cytotoxicity” value read?
Answer: -11.2% (inactive)

Question: Which “activity change, negative = cytotoxicity” value does the source give for `CCn1cc(C(=O)O)c(=O)c2cc(F)c(N3CCNC(C)C3)c(F)c21` (configuration not stated) here?
Answer: -17.7% (inactive)

Question: With `COc1cc(NS(C)(=O)=O)ccc1Nc1c2ccccc2nc2ccccc12` as the molecule, how does the Potency read?
Answer: 12.1 µM (active)

Question: Which “activity change, negative = cytotoxicity” value does the source give for `CC(CN(C)C)CN1c2ccccc2CCc2ccccc21` (configuration not stated) here?
Answer: -18.4% (inactive)
